Experiment [1] can be described thus: qHTS of pediatric cancer cell lines to identify multiple opportunities for drug repurposing: Primary screen for Rh41 cells (AID 1347108). Further: nearly all actives have a fitted effect of over 70% in size. Further: potency means the concentration at half of the fitted maximal effect. The gist of the method: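 Primary screen of approved and investigational compounds on cells in growth media at 37 degrees C, 5% CO2. MIPE set at 11-point and NPC set at 8-point dilutions; viability scored by ATP-based luminescence at 48 hours.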
On the technique in general: Quantitative high-throughput screening tests each substance at several concentrations.

Experiment [2] is described as follows: qHTS of pediatric cancer cell lines to identify multiple opportunities for drug repurposing: Confirmatory screen for NB1643 cells (AID 1347109). Further: potency means the concentration at half of the fitted maximal effect; nearly all actives have a fitted effect of over 45% in size. The gist of the method: (§1)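 Cells (500-1,000/well) rested 5 h, then received compounds for 48 h; metabolically active cells were measured by CellTiter-Glo luminescence. Final concentrations spanned up to 46 µM (MIPE, 11-point) or 0.59 nM-46 µM (NPC, 8-point) in primary screens, 11-point in follow-ups.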

Experiment [3] can be described thus: qHTS of pediatric cancer cell lines to identify multiple opportunities for drug repurposing: Confirmatory screen for A673 cells (AID 1347110).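 Further: potency means the concentration at half of the fitted maximal effect; cells exposed to compound for 48 h before the viability read; nearly all actives have a fitted effect of over 65% in size.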 An outline of the steps:
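A673 cells at 500-1,000 cells/well were dosed 5 h after plating, in dilution series up to 46 uM final; primary runs used 8 or 11 points and confirmatory runs used 11 points. Viability was read by CellTiter-Glo luminescence after 48 h, against DMSO and 2.3 uM bortezomib controls.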

Experiment [4] is described as follows: qHTS of pediatric cancer cell lines to identify multiple opportunities for drug repurposing: Confirmatory screen for SK-N-MC cells (AID 1347111).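 Further: potency means the concentration at half of the fitted maximal effect; cells exposed to compound for 48 h before the readout; nearly all actives have a fitted effect of over 70% in size.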 The gist of the method: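 Seed 500-1,000 cells/well; rest 5 h at 37 degrees C. Pin-transfer compounds, 11-point titration. Incubate 48 h. Add CellTiter-Glo, 15 min RT, read luminescence.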
The nature of experiment [5]: qHTS of pediatric cancer cell lines to identify multiple opportunities for drug repurposing: Confirmatory screen for LAN-5 cells (AID 1347113). Further: potency means the concentration at half of the fitted maximal effect; nearly all actives have a fitted effect of over 65% in size. The gist of the method: as §1
Experiment [6] is described as follows: qHTS of pediatric cancer cell lines to identify multiple opportunities for drug repurposing: Confirmatory screen for DAOY cells (AID 1347114). Further: potency means the concentration at half of the fitted maximal effect; nearly all actives have a fitted effect of over 65% in size. The gist of the method:
(§2)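 Viability measured as metabolically active cells via CellTiter-Glo luminescence following 48 hours of compound exposure, 11-point dilutions in confirmatory testing. 500-1,000 cells/well plated 5 hours before dosing; controls were DMSO and 2.3 µM bortezomib.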

The nature of experiment [7]: qHTS of pediatric cancer cell lines to identify multiple opportunities for drug repurposing: Confirmatory screen for SJ-GBM2 cells (AID 1347116). Further: nearly all actives have a fitted effect of over 60% in size. Further: potency means the concentration at half of the fitted maximal effect. An outline of the steps:
as §2

Experiment [8] in a line: qHTS of pediatric cancer cell lines to identify multiple opportunities for drug repurposing: Confirmatory screen for TC32 cells (AID 1347118).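 Further: potency means the concentration at half of the fitted maximal effect; cells exposed to compound for 48 h before the read; nearly all actives have a fitted effect of over 65% in size.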 The gist of the method: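 Luminescent CellTiter-Glo read-out of metabolically active TC32 cells after 48 h compound exposure. Primary: MIPE 11-point, 0.78 nM–46 µM; NPC 8-point, 0.59 nM–46 µM. Confirmatory: 11-point dilutions.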
Experiment [9] can be described thus: qHTS of pediatric cancer cell lines to identify multiple opportunities for drug repurposing: Confirmatory screen for MG 63 (6-TG R) cells (AID 1347119). Further: potency means the concentration at half of the fitted maximal effect; nearly all actives have a fitted effect of over 55% in size. The gist of the method:
as §1

Experiment [10] is described as follows: qHTS of pediatric cancer cell lines to identify multiple opportunities for drug repurposing: Confirmatory screen for U-2 OS cells (AID 1347122). An outline of the steps:
as §1

The nature of experiment [11]: qHTS of pediatric cancer cell lines to identify multiple opportunities for drug repurposing: Confirmatory screen for Rh41 cells (AID 1347123). Further: potency means the concentration at half of the fitted maximal effect; nearly all actives have a fitted effect of over 60% in size. An outline of the steps: as §1
The nature of experiment [12]: qHTS of pediatric cancer cell lines to identify multiple opportunities for drug repurposing: Confirmatory screen for Rh18 cells (AID 1347125). Further: nearly all actives have a fitted effect of over 55% in size. Further: potency means the concentration at half of the fitted maximal effect. An outline of the steps: as §1
Experiment [13] can be described thus: qHTS of pediatric cancer cell lines to identify multiple opportunities for drug repurposing: Confirmatory screen for Rh30 cells (AID 1347126). Further: potency means the concentration at half of the fitted maximal effect; nearly all actives have a fitted effect of over 55% in size. An outline of the steps: as §1
Experiment [14] in a line: qHTS of pediatric cancer cell lines to identify multiple opportunities for drug repurposing: Confirmatory screen for BT-12 cells (AID 1347112). Further: nearly all actives have a fitted effect of over 55% in size. Further: potency means the concentration at half of the fitted maximal effect. An outline of the steps: as §1
A short description of experiment [15]: qHTS of pediatric cancer cell lines to identify multiple opportunities for drug repurposing: Confirmatory screen for BT-37 cells (AID 1347117). An outline of the steps: as §1
A short description of experiment [16]: qHTS of pediatric cancer cell lines to identify multiple opportunities for drug repurposing: Confirmatory screen for RD cells (AID 1347124). Further: potency means the concentration at half of the fitted maximal effect. An outline of the steps:
as §1

The nature of experiment [17]: qHTS of pediatric cancer cell lines to identify multiple opportunities for drug repurposing: Confirmatory screen for NB-EBc1 cells (AID 1347115).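 Further: cells exposed to compound for 48 h before the viability read; nearly all actives have a fitted effect of over 45% in size.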 An outline of the steps: as §1
Experiment [18] is described as follows: qHTS of pediatric cancer cell lines to identify multiple opportunities for drug repurposing: Confirmatory screen for control Hh wild type fibroblast cells (AID 1347121). Further: nearly all actives have a fitted effect of over 70% in size. The gist of the method:
as §1

Experiment [19] can be described thus: qHTS of pediatric cancer cell lines to identify multiple opportunities for drug repurposing: Primary screen for Rh30 cells (AID 1347107). Further: series mostly up to about 46 µM; nearly all actives have a fitted effect of over 75% in size. The gist of the method: as §1

Records with an inconclusive call do not appear. Active and inactive are the calls of the source. The call rests on the fitted dose curve; in most records, active means well fitted curve in the direction sought with a large enough effect; inconclusive means small, poorly fitted or top-dose-only effect, or another doubt; inactive means no such curve, though single readings can be large; an effect the other way counts as inactive or inconclusive.

As to `O=C(NCCCNc1nc(Nc2cccc(NC(=O)N3CCCC3)c2)ncc1I)c1cccs1`, the Potency in [1] is 18.7 µM (active).

As for `Cc1cc(N2CCOCC2)cc2[nH]c(-c3c(NC[C@@H](O)c4cccc(Cl)c4)cc[nH]c3=O)nc12`, the Potency is 0.296 µM (active) in experiment [1]; 0.827 µM (active) in experiment [2]; 1.17 µM (active) in experiment [3]; 0.737 µM (active) in experiment [4]; 1.17 µM (active) in experiment [5]; 3.29 µM (active) in experiment [6]. The Potency in experiment [7] is 0.369 µM (active); in experiment [8] it was 0.465 µM (active); in experiment [9], 0.329 µM (active); in [10] it was 7.37 µM (active); in experiment [11], 0.657 µM (active); in experiment [12] it was 3.29 µM (active). For the same molecule, in experiment [13], the Potency is 0.293 µM (active).

As for `CCc1cc2c(cc1N1CCC(N3CCOCC3)CC1)C(C)(C)c1[nH]c3cc(C#N)ccc3c1C2=O`, the Potency entry in experiment [1] was “inactive”.

Regarding `O=C(C=Cc1cccc(S(=O)(=O)Nc2ccccc2)c1)NO`, the Potency in experiment [1] was 6.79 µM (active); in [2], 1.35 µM (active); in experiment [3], 6.03 µM (active); in experiment [4], 1.51 µM (active); in [14], 38 µM (active); in experiment [5] it was 1.7 µM (active). In addition, the Potency in experiment [6] was 19.1 µM (active); in experiment [7], 2.14 µM (active); in [15] it was 1.7 µM (active); in experiment [8] it was 0.759 µM (active); in [9] it was 2.69 µM (active); in [10], 2.4 µM (active). Moreover, the Potency is 5.37 µM (active) in experiment [11], 5.37 µM (active) in [16], 1.91 µM (active) in experiment [12] and 5.37 µM (active) in experiment [13].

Take `N#CCNC(=O)c1ccc(-c2ccnc(Nc3ccc(N4CCOCC4)cc3)n2)cc1`: in [1], the Potency was 18.7 µM (active).

For `CC(=O)OCC(=O)[C@@]1(O)[C@H](C)C[C@H]2[C@@H]3C=C(C)C4=Cc5c(cnn5-c5ccccc5)C[C@]4(C)[C@@H]3[C@@H](O)C[C@@]21C`, the Potency in experiment [1] was 18.7 µM (active); in [3], 13.1 µM (active); in experiment [4] it was 2.93 µM (active); in experiment [14], 32.9 µM (active); in [5], 13.1 µM (active); in experiment [6], 18.5 µM (active). Also, the Potency in [7] was 13.1 µM (active); in [15] it was 13.1 µM (active); in experiment [8] it was 4.14 µM (active); in experiment [9], 18.5 µM (active); in experiment [10] it was 9.27 µM (active); in experiment [11] it was 13.1 µM (active). Further, the figures for the Potency in experiment [16], in [12] and in experiment [13] were 9.27 µM (active), 16.5 µM (active) and 16.5 µM (active), respectively.

With `CC(C)=CCCC(C)=CCCC(C)=CCSc1ccccc1C(=O)O`, in experiment [1], the Potency was 4.69 µM (active).

`COc1cc2nccc(Oc3ccc(NC(=O)C4(C(=O)Nc5ccc(F)cc5)CC4)cc3)c2cc1OC`: the Potency was 9.35 µM (active) in experiment [1]; 18.5 µM (active) in experiment [3]; 1.65 µM (active) in experiment [7]; 18.5 µM (active) in experiment [8]; 23.3 µM (active) in [10]; 26.1 µM (active) in [11]. Moreover, the Potency entry in [14], in experiment [17], in experiment [18] and in experiment [16] was “inactive” throughout.

As for `COC(=O)c1ccc2c(C(=Nc3ccc(N(C)C(=O)CN4CCN(C)CC4)cc3)c3ccccc3)c(O)[nH]c2c1`, the Potency in experiment [1] was 18.7 µM (active); in [4], 18.5 µM (active); in experiment [5], 18.5 µM (active); in experiment [6], 26.1 µM (active); in [8] it was 18.5 µM (active); in experiment [9] it was 3.29 µM (active). Moreover, the Potency was 13.1 µM (active) in [10], 8.27 µM (active) in [11], 26.1 µM (active) in experiment [12] and 16.5 µM (active) in experiment [13]. In addition, the Potency entry in [14], in experiment [7] and in experiment [18] was “inactive” each time.

On to `COc1ccc(OC)c(-c2nnc3ccc(-c4ccc(OC)c(O[C@@H]5CCOC5)c4)nn23)c1`, for which the Potency in experiment [1] is 20.9 µM (active); in experiment [2], 5.22 µM (active); in experiment [3] it was 10.4 µM (active); in [4], 4.65 µM (active); in [15], 7.37 µM (active); in [8] it was 2.93 µM (active). Moreover, the Potency in experiment [11] is 2.93 µM (active); in [16], 11.7 µM (active); in experiment [13], 4.14 µM (active). Moreover, the Potency result in experiment [14] and in experiment [12] was “inactive” each time.

For the molecule `COc1cc(Nc2ncc(F)c(Nc3ccc4c(n3)N(COP(=O)(O)O)C(=O)C(C)(C)O4)n2)cc(OC)c1OC`, the Potency in experiment [1] was 3.72 µM (active); in [3], 7.37 µM (active); in experiment [4], 11.7 µM (active); in experiment [5] it was 10.4 µM (active); in experiment [6] it was 3.69 µM (active); in experiment [15], 10.4 µM (active). Besides, the Potency in experiment [8] was 5.85 µM (active); in [9], 2.33 µM (active); in experiment [10] it was 4.14 µM (active); in experiment [11], 3.29 µM (active); in experiment [16], 16.5 µM (active); in [13] it was 2.33 µM (active).

For the molecule `CCC1=C[C@@H]2CN(C1)Cc1c([nH]c3ccccc13)[C@@](C(=O)OC)(c1cc3c(cc1OC)N(C)[C@@H]1[C@@](O)(C(=O)OC)[C@H](OC(C)=O)[C@]4(CC)C=CCN5CC[C@]31[C@@H]54)C2`, the Potency entry in experiment [19], in [18] and in experiment [12] was “inactive” in each case. The Potency in experiment [3] is 0.329 µM (active); in [4], 5.22 µM (active); in experiment [6], 0.657 µM (active); in experiment [7] it was 5.22 µM (active); in [15], 7.37 µM (active); in experiment [8] it was 6.57 µM (active). Further, the Potency is 13.1 µM (active) in [9]; 7.37 µM (active) in [10]; 0.369 µM (active) in [11]; 0.369 µM (active) in experiment [16]; 23.3 µM (active) in experiment [13].

`CNC(=O)c1cc(Oc2ccc(NC(=O)Nc3cc(C(C)(C)C)nn3-c3ccc4ncccc4c3)c(F)c2)ccn1`: the Potency in experiment [1] is 23.5 µM (active).

For `Cn1c2ccccc2c2c3c(c4c5ccccc5n(CCC#N)c4c21)CNC3=O`, the Potency was 4.65 µM (active) in [3]; 0.465 µM (active) in experiment [4]; 5.85 µM (active) in experiment [15]; 4.14 µM (active) in experiment [8]; 3.69 µM (active) in experiment [10]; 29.3 µM (active) in experiment [11]. Further, the Potency result in experiment [14], in experiment [18] and in experiment [12] was “inactive” each time.

With `Nc1ncnc2c1c(-c1cccc(OCc3ccccc3)c1)cn2C1CC(CN2CCCC2)C1` (stereo not given), the Potency in [1] was 1.87 µM (active).

Consider `CC(C)c1ccccc1Cc1cc(C(=O)Nc2ccc(S(=O)(=O)c3ccccc3C(C)(C)C)cc2)c(O)c(O)c1O`, for which, in experiment [1], the Potency is 18.7 µM (active).

The record behind these values is PubChem BioAssay (NCATS).
